Shown is part of a subset that was picked to be rich in hits.
TDP1 cell noCPT: qHTS for Inhibitors of human tyrosyl-DNA phosphodiesterase 1 (TDP1): qHTS in cells in absence of CPT. DT40 Tdp1-/- hTDP1 cells, no CPT, ATP luminescence, 48 h. Potency, µM (top dose mostly 46.2 µM), without a hit: at the highest dose activity change, negative = growth inhibition, usual class: inhibitors. 420,000 tested, 15% active; note: potency is the fitted concentration of half-maximal effect; nearly all actives have a fitted effect of over 55% in size
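Luminescent ATP content (CellTiter-Glo) served as the growth readout. Knockout chicken DT40 cells expressing human TDP1 were exposed to compounds without camptothecin for a minimum 48 hr at 37 °C.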
IL-1B inflam inh: qHTS for Inhibitors of Inflammasome Signaling: IL-1-beta AlphaLISA Primary Screen. THP-1 LPS/ATP IL-1B secretion, AlphaLISA, 16 h; stronger effect = lower value. 360,000 tested, 4.7% active. activity change, % at 57.5 µM; in the data active = activity change below about -50%; inconclusive = mostly about -30% to -49%
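Secreted IL-1B measured by AlphaLISA bead assay after 16 h compound exposure of THP-1 cells; compounds (final up to 57.5 uM) added 1 h before LPS (250 ng/mL) and ATP (1.25 mM) stimulation; lower signal means less secretion.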
12-LOX inh: Primary qHTS assay for inhibitors of human arachidonate 12S-lipoxygenase (ALOX12): Round 2; Polyunsaturated fatty acid lipoxygenase ALOX12 (Homo sapiens), P18054; purified 12hLO, xylenol orange hydroperoxide absorbance; Potency, µM (top dose mostly 108 µM), for inactives: top-dose activity change, negative = inhibition, hits mostly inhibitors; 580,000 tested, 1.1% active; note: potency is the fitted concentration of half-maximal effect
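Purified human 12hLO (150 nM final) in 25 mM Hepes, 0.01% Triton X-100, pH 7.0 was preincubated 15 min at room temperature with compound. Then 40 uM arachidonic acid was added, 30 min. Hydroperoxide was read by Fe-XO absorbance ratio 573/405 nm.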
DT40 TDP1 CPT: qHTS for Inhibitors of human tyrosyl-DNA phosphodiesterase 1 (TDP1): qHTS in cells in presence of CPT; chicken DT40 Tdp1-/-;hTDP1 cells + 20 nM CPT, ATP luminescence, 48 h; AID 686979, 2013; 420,000 tested, 12% active; Potency, µM (doses to about 46.2 µM), inactives show at the highest dose activity change, negative = growth inhibition, most hits filed as inhibitors; note: potency is the fitted concentration of half-maximal effect; nearly all actives have a fitted effect of over 55% in size
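Chicken DT40 Tdp1-/- cells stably complemented with human TDP1 were seeded at 400 cells/well in medium containing 20 nM camptothecin, exposed to pin-transferred compounds, and grown at 37 °C for at least 48 hr. Viability was read as ATP luminescence.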
HT1080 IDH1KD tx: qHTS for induction of synthetic lethality in tumor cells producing 2HG: qHTS for the HT-1080-IDH1KD cell line. HT-1080 IDH1 knockdown viability, ATP luminescence, 48 h. Potency, µM (doses to about 46.1 µM), without a hit: at the highest dose activity, negative = toxicity, actives largely listed as cytotoxic. 360,000 tested, 2% active;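 note: potency is the fitted concentration of half-maximal effect; 0% = DMSO wells and -100% = cell-free medium wells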
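IDH1KD HT-1080 cells, 750/well, RPMI + 5% FBS; compound pinned after 2 h settling; 48 h, 37 °C; CellTiter-Glo luminescence; % activity normalised to DMSO and no-cell wells; curves fitted, classed by r2 and efficacy.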
HT1080NT lethal: qHTS for induction of synthetic lethality in tumor cells producing 2HG: qHTS for the HT-1080-NT fibrosarcoma cell line; Potency, µM (doses to about 46.1 µM), without a hit: at the top dose activity, negative = less viability, most hits filed as cytotoxic; 360,000 tested, 1.6% active; HT-1080-NT fibrosarcoma viability, CellTiter-Glo ATP luminescence, 48 h;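 note: NT is the 2HG producing partner of a matched IDH1 knockdown line; potency is the fitted concentration of half-maximal effect; 0% = DMSO-treated cells and -100% = media-only wells without cells; nearly all actives have a fitted effect of over 55% in size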
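Read-out is CellTiter-Glo luminescence after 10 minutes at room temperature, following 48 hours' compound treatment of HT-1080-NT cells (750 cells/well, RPMI, 5% FBS, 37 degrees C).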
* = called active by the depositor; [ ] = remark or other dose. Unless noted, calls come from the whole dose curve; as a rule, active = well fitted curve in the direction sought with a large enough effect; inconclusive = small, poorly fitted or top-dose-only effect, or another doubt; inactive = no such curve, though single readings can be large; an effect the other way counts as inactive or inconclusive. Unless noted, % is set by controls: 0 for no effect and ±100 for the full control effect.

For COc1ccccc1Nc1nc(N)nc(CSC(=S)N2CCCCC2)n1 the results were TDP1 cell noCPT 13µM*, IL-1B inflam inh -9, 12-LOX inh -10%, DT40 TDP1 CPT 8.2µM*, HT1080 IDH1KD tx 2% and HT1080NT lethal -8%.
Screening CCOc1ccc(CCNC(=O)c2cc(=O)[nH]c3ccc(S(=O)(=O)N4CCCCC4C)cc23)cc1OCC (centres undefined) returned TDP1 cell noCPT inconclusive, 12-LOX inh 4% and DT40 TDP1 CPT inconclusive.
Screening COc1ccccc1C(=O)NC(=O)Nc1ccc(-n2nc(C(F)(F)F)cc2C(F)(F)F)cc1 returned TDP1 cell noCPT 15µM*, 12-LOX inh inconclusive and DT40 TDP1 CPT inconclusive.
For Cc1cnc(C(=O)N2CCCC(c3nc(-c4cccnc4)no3)CCNC(=O)CC2)cn1 (centres undefined) the results were 12-LOX inh 27%.
For CC(C)COc1ccc(C/C(N)=N/n2cnnc2)cc1 the results were TDP1 cell noCPT 5.8µM*, IL-1B inflam inh 11, 12-LOX inh 3%, DT40 TDP1 CPT 5.2µM*, HT1080 IDH1KD tx -9% and HT1080NT lethal -6%.
O=C(NCc1ccc(Cl)cc1)c1cccc(-c2ccc(S(=O)(=O)N3CCCCC3)cc2)c1 was read as 12-LOX inh -8%.
CN(C)CCNC(=O)c1ccc2c(c1)N(Cc1c(F)cccc1Cl)C(=O)c1ccccc1S2 was read as TDP1 cell noCPT 23µM*, 12-LOX inh inconclusive and DT40 TDP1 CPT 16µM*.
`O=C(N/N=C(/c1ccccc1)c1cccnc1)c1cccs1` gave 12-LOX inh 15%.
`Cc1ccc(S(=O)(=O)N2CCN(C(=O)CNc3ccc(C)cc3Br)CC2)cc1` gave 12-LOX inh -55%.
Screening COC(=O)C1=CN(CC(=O)Nc2ccc(C(C)C)cc2)S(=O)(=O)N=C1C returned 12-LOX inh -5%.
`Cc1noc(C)c1COc1ccc(C(=O)OCC(=O)Nc2ccc(S(N)(=O)=O)cc2)cc1` gave TDP1 cell noCPT 16µM*, IL-1B inflam inh -20, 12-LOX inh 165%, DT40 TDP1 CPT inconclusive, HT1080 IDH1KD tx -1% and HT1080NT lethal 14%.
For COc1ccc(NC(=O)Nc2ccc3nc(N4CCOCC4)cc(C)c3c2)cc1 the results were 12-LOX inh -9%.
For COc1ccc(NC(=O)c2ccc3c(c2)N(C)C2CCCCN2C3=O)cc1 (centres undefined) the results were 12-LOX inh 34%.
Screening CSCCC(NS(=O)(=O)c1ccc2ccccc2c1)C(=O)OCC(=O)c1ccc(C(C)C)cc1 (centres undefined) returned TDP1 cell noCPT 16µM*, IL-1B inflam inh 3, 12-LOX inh -15%, DT40 TDP1 CPT 23µM*, HT1080 IDH1KD tx -14% and HT1080NT lethal -3%.

Bioassay records deposited in PubChem BioAssay by National Center for Advancing Translational Sciences (NCATS).
